# Test results as given in PubChem BioAssay (EPA / NIEHS).
# Activity calls are given as the source filed them. How the source made its calls: active means hit-call score of the fitted dose curve at least 0.9, where 1 is the maximum; inactive means score below 0.9.
# Legend:
# Details in all cases: mRNA level, 48 h; actives raise or lower the signal
# [1] = read-out: Cytochrome P450 3A4 (Homo sapiens) (UniProt P08684); experiment: LTEA_HepaRG_CYP3A4: Life Technologies and Expression Analysis (LTEA) Assay for CYP3A4 using HepaRG (AID 2283487)
# Summary of the method: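 Differentiated HepaRG cells in serum-free induction medium exposed in duplicate for 48 h to 8 half-log concentrations up to 100 uM in 0.5% DMSO. CYP3A4 mRNA measured by qRT-PCR normalized to ACTB, GAPDH and POLR2A; bidirectional fit versus DMSO.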
# [2] = read-out: DNA damage-inducible transcript 3 (DDIT3), DDIT3 (gene 1649); experiment: LTEA_HepaRG_DDIT3: Life Technologies and Expression Analysis (LTEA) Assay for DNA damage-inducible transcript 3 (DDIT3) using HepaRG (AID 2283488)
# Summary of the method: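 Differentiated human HepaRG cells in serum-free induction medium were exposed in duplicate for 48 h to 8 concentrations (top 100 uM, half-log steps, 0.5% DMSO). DDIT3 mRNA measured by TaqMan qRT-PCR, normalized to ACTB/GAPDH/POLR2A; bidirectional fit versus DMSO.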
# [3] = read-out: Pro-epidermal growth factor (Homo sapiens) (UniProt P01133); experiment: LTEA_HepaRG_EGF: Life Technologies and Expression Analysis (LTEA) Assay for Epidermal growth factor (EGF) using HepaRG (AID 2283489)
# Summary of the method: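 EGF transcript measured by Fluidigm TaqMan qRT-PCR with three housekeeping genes for normalization, 48 h after dosing HepaRG cultures in duplicate (top 100 uM, half-log steps, 0.5% DMSO vehicle). Gain or loss relative to DMSO fitted.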
# [4] = read-out: Early growth response protein 1 (EGR1) transcription factor, EGR1 (gene 1958); experiment: LTEA_HepaRG_EGR1: Life Technologies and Expression Analysis (LTEA) Assay for Early growth response protein 1 (EGR1) transcription factor using HepaRG (AID 2283490)
# Summary of the method: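 Differentiated HepaRG cells in serum-free induction medium exposed 48 hours, duplicate, to 8 half-log concentrations up to 100 uM in 0.5% DMSO. EGR1 mRNA measured by TaqMan qRT-PCR, normalized to ACTB, GAPDH, POLR2A; bidirectional fit versus DMSO.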
# [5] = read-out: Ezrin (EZR), EZR (gene 7430); experiment: LTEA_HepaRG_EZR: Life Technologies and Expression Analysis (LTEA) Assay for Ezrin (EZR) using HepaRG (AID 2283491)
# Summary of the method: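 Differentiated human HepaRG cells, 48 h after plating, were exposed in serum-free induction medium for 48 hours to eight half-log concentrations up to 100 uM in 0.5% DMSO. EZR mRNA was measured by TaqMan qRT-PCR, normalized to ACTB, GAPDH and POLR2A, and fitted bidirectionally against DMSO.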
# [6] = read-out: Cytochrome P450 3A7 (Homo sapiens) (UniProt P24462); experiment: LTEA_HepaRG_CYP3A7: Life Technologies and Expression Analysis (LTEA) Assay for CYP3A7 using HepaRG (AID 2283492)
# Summary of the method: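 CYP3A7 transcript measured by qRT-PCR (ACTB, GAPDH, POLR2A normalization) after 48 h chemical exposure of HepaRG cells in duplicate. Eight half-log concentrations, maximum 100 uM, 0.5% DMSO vehicle; bidirectional curve fitting against DMSO baseline.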
# CYP3A5 (gene 1577) = experiment: LTEA_HepaRG_CYP3A5: Life Technologies and Expression Analysis (LTEA) Assay for CYP3A5 using HepaRG (AID 2283493)
# Summary of the method: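 Differentiated HepaRG cells in serum-free induction medium were dosed 48 h with test chemicals (8-point half-log series, top 100 uM, 0.5% DMSO, duplicate). CYP3A5 mRNA measured by qRT-PCR, normalized to ACTB, GAPDH, POLR2A; bidirectional fit versus DMSO.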
# [7] = read-out: Fatty Acid-Binding Protein 1 (FABP1), FABP1 (gene 2168); experiment: LTEA_HepaRG_FABP1: Life Technologies and Expression Analysis (LTEA) Assay for Fatty Acid-Binding Protein 1 (FABP1) using HepaRG (AID 2283494)
# Summary of the method: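 Differentiated human HepaRG cells exposed 48 h in serum-free induction medium to eight half-log concentrations up to 100 uM (0.5% DMSO), duplicate. FABP1 mRNA by qRT-PCR, normalised to ACTB, GAPDH, POLR2A; bidirectional fitting against DMSO.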
# [8] = read-out: Cytochrome P450 7A1 (Homo sapiens) (UniProt P22680); experiment: LTEA_HepaRG_CYP7A1: Life Technologies and Expression Analysis (LTEA) Assay for Cytochrome P450 7A1 (CYP7A1) using HepaRG (AID 2283496)
# Summary of the method: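 Gene expression endpoint in human HepaRG liver cells treated for 48 h with test chemicals (up to 100 uM, 0.5% DMSO). Values come from bidirectional concentration-response fitting versus DMSO.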
# [9] = read-out: Glutathione S-Transferase (GSTA2), GSTA2 (gene 2939); experiment: LTEA_HepaRG_GSTA2: Life Technologies and Expression Analysis (LTEA) Assay for Glutathione S-Transferase (GSTA2) using HepaRG (AID 2283497)
# Summary of the method: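 Differentiated human HepaRG cells were exposed in duplicate for 48 h in serum-free induction medium, 8 points from 100 uM top in half-log steps, 0.5% DMSO. GSTA2 mRNA was measured by TaqMan qRT-PCR, normalized to ACTB, GAPDH and POLR2A; bidirectional fit versus DMSO.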
# [10] = read-out: growth arrest and DNA damage 45 (GADD45G), GADD45G (gene 10912); experiment: LTEA_HepaRG_GADD45G: Life Technologies and Expression Analysis (LTEA) Assay for growth arrest and DNA damage 45 (GADD45G) using HepaRG (AID 2283499)
# Summary of the method: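 GADD45G transcript level by qRT-PCR (housekeeping-normalized: ACTB, GAPDH, POLR2A) after 48 h chemical treatment of a single HepaRG lot in serum-free induction medium; eight-point half-log series up to 100 uM in 0.5% DMSO, duplicates, up- or down-regulation scored.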
# [11] = read-out: Glutamate-cysteine ligase regulatory (GCLM), GCLM (gene 2730); experiment: LTEA_HepaRG_GCLM: Life Technologies and Expression Analysis (LTEA) Assay for Glutamate-cysteine ligase regulatory (GCLM) using HepaRG (AID 2283500)
# Summary of the method: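 Differentiated human HepaRG cells exposed 48 h in serum-free induction medium to 8-point half-log concentrations (top 100 uM, 0.5% DMSO), in duplicate. GCLM mRNA quantified by qRT-PCR, normalized to ACTB, GAPDH, POLR2A; bidirectional fitting versus DMSO.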
# [12] = read-out: Glutathione S-transferase M3 (GSTM3), GSTM3 (gene 2947); experiment: LTEA_HepaRG_GSTM3: Life Technologies and Expression Analysis (LTEA) Assay for Glutathione S-transferase M3 (GSTM3) using HepaRG (AID 2283501)
# Summary of the method: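 GSTM3 transcript levels came from Fluidigm TaqMan qRT-PCR normalized to three housekeeping genes, fitted in both directions against DMSO. HepaRG cultures received chemicals for 48 h in serum-free induction medium (0.5% DMSO), 8 half-log concentrations up to 100 uM, duplicate.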
# [13] = read-out: Heat shock 70 kDa protein 1 (HSPA1A), gene 3303; experiment: LTEA_HepaRG_HSPA1A: Life Technologies and Expression Analysis (LTEA) Assay for Heat shock 70 kDa protein 1 (HSPA1A) using HepaRG (AID 2283502)
# Summary of the method: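 Differentiated human HepaRG cells in serum-free induction medium were exposed in duplicate for 48 h to eight concentrations (top 100 uM, half-log steps, 0.5% DMSO). HSPA1A mRNA was quantified by qRT-PCR, normalized to ACTB, GAPDH and POLR2A, and fitted bidirectionally against DMSO.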
# [14] = read-out: Hypoxia-inducible factor 1-alpha (Homo sapiens) (UniProt Q16665); experiment: LTEA_HepaRG_HIF1A: Life Technologies and Expression Analysis (LTEA) Assay for Hypoxia-inducible factor 1 (HIF1A) Trancription factor using HepaRG (AID 2283503)
# Summary of the method: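 HepaRG, 48 h exposure, 8-pt half-log series from 100 uM, 0.5% DMSO vehicle, duplicates. Readout: HIF1A transcript by qRT-PCR (Fluidigm array), housekeeping-normalised. Bidirectional curve fit vs DMSO baseline.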
# [15] = read-out: 3-Hydroxy-3-Methylglutaryl-CoA Synthase 2 (HMGCS2), HMGCS2 (gene 3158); experiment: LTEA_HepaRG_HMGCS2: Life Technologies and Expression Analysis (LTEA) Assay for 3-Hydroxy-3-Methylglutaryl-CoA Synthase 2 (HMGCS2) using HepaRG (AID 2283504)
# Summary of the method: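 Readout is HMGCS2 transcript by qRT-PCR, housekeeping-normalised (ACTB/GAPDH/POLR2A) and fitted bidirectionally against 0.5% DMSO. Differentiated HepaRG cells received chemicals 48 h, duplicate wells, eight half-log concentrations topping at 100 uM.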
# HGF (gene 3082) = experiment: LTEA_HepaRG_HGF: Life Technologies and Expression Analysis (LTEA) Assay for Hepatocyte Growth Facto (HGF) using HepaRG (AID 2283505)
# Summary of the method: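 HGF transcript was quantified by TaqMan qRT-PCR against three housekeeping genes after 48 h treatment of HepaRG cells. Exposure ran in duplicate over eight half-log steps topping at 100 uM in 0.5% DMSO vehicle.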
# [16] = read-out: Insulin Like Growth Factor 1 (IGF1), IGF1 (gene 3479); experiment: LTEA_HepaRG_IGF1: Life Technologies and Expression Analysis (LTEA) Assay for Insulin Like Growth Factor 1 (IGF1) using HepaRG (AID 2283506)
# Summary of the method: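 Differentiated human HepaRG cells were dosed for 48 h in serum-free induction medium with 0.5% DMSO, eight half-log concentrations up to 100 uM, in duplicate. IGF1 mRNA was quantified by qRT-PCR normalized to ACTB, GAPDH, POLR2A; bidirectional fitting versus DMSO.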
# [17] = read-out: Intercellular Adhesion Molecule 1 (ICAM1), ICAM1 (gene 3383); experiment: LTEA_HepaRG_ICAM1: Life Technologies and Expression Analysis (LTEA) Assay for Intercellular Adhesion Molecule 1 (ICAM1) using HepaRG (AID 2283507)
# Summary of the method: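 ICAM1 transcript levels measured by qRT-PCR, normalized to three housekeeping genes (ACTB, GAPDH, POLR2A), after 48 h chemical exposure of HepaRG cells. Duplicate eight-point half-log series from 100 uM in 0.5% DMSO; gain or loss fitted against vehicle.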
# [18] = read-out: Insulin-like growth factor-binding protein 1 (IGFBP1), IGFBP1 (gene 3484); experiment: LTEA_HepaRG_IGFBP1: Life Technologies and Expression Analysis (LTEA) Assay for Insulin-like growth factor-binding protein 1 (IGFBP1) using HepaRG (AID 2283508)
# Summary of the method: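 Read-out is qRT-PCR transcript level normalized to three housekeeping genes, fitted in both directions against 0.5% DMSO. Differentiated HepaRG cells received eight half-log concentrations (top 100 uM) in duplicate for 48 h in serum-free induction medium.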
# Chain of Hypoxia-inducible factor 1-alpha (Homo sapiens) (Q16665 whole entry, looked up): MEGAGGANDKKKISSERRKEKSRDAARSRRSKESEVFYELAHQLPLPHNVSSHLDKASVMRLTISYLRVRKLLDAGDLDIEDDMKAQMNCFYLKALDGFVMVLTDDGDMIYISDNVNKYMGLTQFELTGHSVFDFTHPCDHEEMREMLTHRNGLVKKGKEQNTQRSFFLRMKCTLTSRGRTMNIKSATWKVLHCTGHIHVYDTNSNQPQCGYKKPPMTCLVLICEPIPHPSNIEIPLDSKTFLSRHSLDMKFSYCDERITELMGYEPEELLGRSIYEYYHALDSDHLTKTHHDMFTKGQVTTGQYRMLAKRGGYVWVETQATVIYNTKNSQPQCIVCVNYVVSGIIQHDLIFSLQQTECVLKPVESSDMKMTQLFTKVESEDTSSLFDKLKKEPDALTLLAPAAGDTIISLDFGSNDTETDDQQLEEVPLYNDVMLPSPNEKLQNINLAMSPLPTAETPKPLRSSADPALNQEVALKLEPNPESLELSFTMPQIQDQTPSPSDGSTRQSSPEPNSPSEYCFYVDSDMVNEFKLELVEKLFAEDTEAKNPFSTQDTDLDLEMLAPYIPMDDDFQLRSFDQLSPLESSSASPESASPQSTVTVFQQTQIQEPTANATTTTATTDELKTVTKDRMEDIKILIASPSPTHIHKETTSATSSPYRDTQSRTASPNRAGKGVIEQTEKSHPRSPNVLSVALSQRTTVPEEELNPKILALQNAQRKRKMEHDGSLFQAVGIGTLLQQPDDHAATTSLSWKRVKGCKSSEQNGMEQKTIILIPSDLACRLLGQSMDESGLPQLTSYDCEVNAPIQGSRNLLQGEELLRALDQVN
# Chain of Cytochrome P450 3A7 (Homo sapiens) (P24462 whole entry, looked up): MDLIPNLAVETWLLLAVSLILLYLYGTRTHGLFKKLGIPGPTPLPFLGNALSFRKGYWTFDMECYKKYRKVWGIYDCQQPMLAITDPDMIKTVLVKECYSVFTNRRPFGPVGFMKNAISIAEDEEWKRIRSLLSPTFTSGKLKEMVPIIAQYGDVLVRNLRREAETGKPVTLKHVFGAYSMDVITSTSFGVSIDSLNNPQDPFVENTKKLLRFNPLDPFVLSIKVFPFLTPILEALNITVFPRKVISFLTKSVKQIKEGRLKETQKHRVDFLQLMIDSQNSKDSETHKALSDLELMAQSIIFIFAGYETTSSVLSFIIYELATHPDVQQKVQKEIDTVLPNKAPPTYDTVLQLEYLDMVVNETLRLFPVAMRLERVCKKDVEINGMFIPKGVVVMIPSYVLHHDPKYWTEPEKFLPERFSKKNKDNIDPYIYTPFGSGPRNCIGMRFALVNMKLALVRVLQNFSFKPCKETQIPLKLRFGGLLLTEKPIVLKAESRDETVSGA
# Chain of Cytochrome P450 3A4 (Homo sapiens) (P08684 whole entry, looked up): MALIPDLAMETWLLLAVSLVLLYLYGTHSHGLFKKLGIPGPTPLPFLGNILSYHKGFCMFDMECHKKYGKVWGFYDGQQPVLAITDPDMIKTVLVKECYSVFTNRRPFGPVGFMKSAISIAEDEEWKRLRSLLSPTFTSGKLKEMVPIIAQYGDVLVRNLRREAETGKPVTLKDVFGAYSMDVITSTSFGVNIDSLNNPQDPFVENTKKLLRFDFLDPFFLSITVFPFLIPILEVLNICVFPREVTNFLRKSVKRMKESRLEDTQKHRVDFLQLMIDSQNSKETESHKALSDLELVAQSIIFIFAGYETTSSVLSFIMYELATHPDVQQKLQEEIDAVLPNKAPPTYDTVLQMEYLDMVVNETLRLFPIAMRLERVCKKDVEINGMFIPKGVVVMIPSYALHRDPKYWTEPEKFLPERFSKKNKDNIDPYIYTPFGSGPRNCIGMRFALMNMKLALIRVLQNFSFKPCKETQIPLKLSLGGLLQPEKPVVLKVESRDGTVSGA
compound,measurement,setting,value
COc1ccccc1N,outcome,[1],inactive
same,outcome,[2],inactive
same,outcome,[3],inactive
same,outcome,[4],inactive
same,outcome,[5],inactive
same,outcome,[6],inactive
same,outcome,CYP3A5 (gene 1577),inactive
same,outcome,[7],inactive
same,outcome,[8],inactive
same,outcome,[9],inactive
same,outcome,[10],inactive
same,outcome,[11],inactive
same,outcome,[12],inactive
same,outcome,[13],inactive
same,outcome,[14],inactive
same,outcome,[15],inactive
same,outcome,HGF (gene 3082),inactive
same,outcome,[16],inactive
same,outcome,[17],inactive
same,outcome,[18],inactive
CCCCCCCCCCCCc1cccc(S(=O)(=O)O)c1,AC50,[1],18.9 µM (active)
same,AC50,[2],45 µM (active)
same,outcome,[3],inactive
same,outcome,[4],inactive
same,outcome,[5],inactive
same,AC50,[6],20.4 µM (active)
same,outcome,CYP3A5 (gene 1577),inactive
same,outcome,[7],inactive
same,outcome,[8],inactive
same,outcome,[9],inactive
same,outcome,[10],inactive
same,outcome,[11],inactive
same,outcome,[12],inactive
same,AC50,[13],59.4 µM (active)
same,AC50,[14],16.5 µM (active)
same,AC50,[15],37.9 µM (active)
same,outcome,HGF (gene 3082),inactive
same,outcome,[16],inactive
same,outcome,[17],inactive
same,outcome,[18],inactive
OCCN(CCO)CCO,outcome,[1],inactive
same,outcome,[2],inactive
same,outcome,[3],inactive
same,outcome,[4],inactive
same,outcome,[5],inactive
same,outcome,[6],inactive
same,outcome,CYP3A5 (gene 1577),inactive
same,outcome,[7],inactive
same,outcome,[8],inactive
same,outcome,[9],inactive
same,outcome,[10],inactive
same,outcome,[11],inactive
same,outcome,[12],inactive
same,outcome,[13],inactive
same,outcome,[14],inactive
same,outcome,[15],inactive
same,outcome,HGF (gene 3082),inactive
same,outcome,[16],inactive
same,outcome,[17],inactive
same,outcome,[18],inactive
CN(C)C(=S)S,outcome,[1],inactive
same,outcome,[2],inactive
same,outcome,[4],inactive
same,outcome,[5],inactive
same,outcome,[6],inactive
same,outcome,CYP3A5 (gene 1577),inactive
same,outcome,[7],inactive
same,outcome,[9],inactive
same,outcome,[10],inactive
same,outcome,[11],inactive
same,outcome,[12],inactive
same,outcome,[13],inactive
same,outcome,[14],inactive
same,outcome,[15],inactive
same,outcome,HGF (gene 3082),inactive
same,outcome,[16],inactive
same,outcome,[17],inactive
same,outcome,[18],inactive
